# Data reported in PMC7819943, “Rice protein-binding microarrays: a tool to detect cis-acting elements near promoter regions in rice”.
# Whole data set: some 68,000 sequences, median “fluorescence intensity (a.u.)” near 9,100, cut for the highest 2% near 16,000. This excerpt belongs to a sample that is enriched for the highest values.
# Molecular target: OsWRKY34 (Oryza sativa, UniProt Q0JBA9 1-250)
# Test: protein-binding microarray (RPBM); PBS, 2% BSA, 51.3 ng/ul salmon testes DNA, 50 uM zinc acetate, 200 nM TF, 25 C, 1 h; high values mean tight binding
# Conditions: protein: recombinant; tags: N-terminal polyhistidine and DsRed monomer fusion (pET32a); label: CyDye5-dUTP incorporated in the synthesized complementary strand; 3' TTTTT single-stranded linker to array surface; dsDNA, one strand shown
# How it was run: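 For the binding signal, per-feature fluorescence intensity was read in arbitrary units on an Axon 4000B scanner. Before scanning, a 2% BSA-blocked custom Agilent array made double-stranded with Cy5-dUTP was washed after 1 h at 25 °C with 200 nM protein and 50 µM zinc acetate. The proteins were Ni–NTA-purified transcription factors with N-terminal polyhistidine and DsRed fusions, expressed in E. coli BL21-CodonPlus.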
# Sequence of OsWRKY34 (Q0JBA9 entry or part of it): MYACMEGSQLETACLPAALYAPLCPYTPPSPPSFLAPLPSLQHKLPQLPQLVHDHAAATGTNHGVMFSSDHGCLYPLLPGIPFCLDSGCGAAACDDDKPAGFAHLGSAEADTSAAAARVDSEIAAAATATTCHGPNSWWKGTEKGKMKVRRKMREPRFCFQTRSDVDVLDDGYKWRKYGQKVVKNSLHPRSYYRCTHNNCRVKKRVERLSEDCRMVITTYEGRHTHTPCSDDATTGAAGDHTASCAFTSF
row,Sequence,binding signal
1,TCTTGACCAACGTTTAACCATTCGTTTTATTTAAAATTTTCGGAGTCACCTAGTGCAG,9450 fluorescence intensity (a.u.)
2,AGGGGCGGAACTGGGTAGGCAGGGTGGGTTATATTTGAGCCGGAGTCACCTAGTGCAG,10500 fluorescence intensity (a.u.)
3,ATAGCCAACTATTACTTTTAAATTATTTATAGTCAAATTTCGGAGTCACCTAGTGCAG,9190 fluorescence intensity (a.u.)
4,ATGTCGGCGGCGGGCGGCGGCGGCGGCGTGGGGAAGGTGGCGGAGTCACCTAGTGCAG,9040 fluorescence intensity (a.u.)
5,ATATTTGACCGTTTGTCTTTTTCAAAAACTTTTGTGAAATCGGAGTCACCTAGTGCAG,9920 fluorescence intensity (a.u.)
6,GGTCTGGTTTTCCGTGTGTGCACGGTCGGGGTGCGCGTGGCGGAGTCACCTAGTGCAG,14300 fluorescence intensity (a.u.)
7,CGCACGGTTGTTCTCGCCATGATCCTCCTTGCCGCTGTCACGGAGTCACCTAGTGCAG,8780 fluorescence intensity (a.u.)
8,TAGGTAGGGTGGTGGCGGGCGGGCTCCCGCAGCCAGTGGCCGGAGTCACCTAGTGCAG,11100 fluorescence intensity (a.u.)
9,TCAAAGGTTGGTTTGATTTGTTGCTATTTGTTGGTTTGATCGGAGTCACCTAGTGCAG,8630 fluorescence intensity (a.u.)
10,CAGCAGATTGCCCATCTCTCGTTGTACTGCCAATCTCTCCCGGAGTCACCTAGTGCAG,9530 fluorescence intensity (a.u.)
11,TCCATCGCGCGTCGTCTCCACCTTTGTTGCTTGTGCCACCCGGAGTCACCTAGTGCAG,10200 fluorescence intensity (a.u.)
12,AGATTGCTTTTCTTACAAGGACGACGCTAACAATAACATCCGGAGTCACCTAGTGCAG,9110 fluorescence intensity (a.u.)
13,GCTACCATCGTCACCGCCTCAACCAAGCTACCCGTGTCTCCGGAGTCACCTAGTGCAG,10400 fluorescence intensity (a.u.)
14,ATGACATGTCATGGGACTTACTTTACATGGTTTTGAATACCGGAGTCACCTAGTGCAG,8140 fluorescence intensity (a.u.)
15,ATTCTGTTATGAACTATGTAAACCTTCTCATGTATATTCACGGAGTCACCTAGTGCAG,8840 fluorescence intensity (a.u.)
16,CTTCAAACTTTTAATTTTTCCGTCACATCGAACTTTTCTACGGAGTCACCTAGTGCAG,9760 fluorescence intensity (a.u.)
17,TTTTTGTTTTCTCAATTCGCGAATTTAATGCTTTTGTGTACGGAGTCACCTAGTGCAG,9750 fluorescence intensity (a.u.)
18,AGGCGGCGGGGTGGCGGTGGTGGTGGTGGTGGTGGTGATGCGGAGTCACCTAGTGCAG,19000 fluorescence intensity (a.u.)
19,GGGGTGGCGGCGGCGGCTGCGCGCGGGCGGTGGCGCGGGGCGGAGTCACCTAGTGCAG,12000 fluorescence intensity (a.u.)
20,GATTCATCGATCTTTTACGAGTACTATTTTTGTGATTATTCGGAGTCACCTAGTGCAG,11300 fluorescence intensity (a.u.)
21,GCCTGGTTTTATAAGTTGTGGGATGGGTTATATCTAGTATCGGAGTCACCTAGTGCAG,28800 fluorescence intensity (a.u.)
22,GGTTGCTGTGGTTGGCGAGGTGGGGTGGGGCTTGGAGTAACGGAGTCACCTAGTGCAG,27400 fluorescence intensity (a.u.)
23,TAATACTCCTACTATGGACTTGTTCTCCGTGTTGCTTATTCGGAGTCACCTAGTGCAG,10200 fluorescence intensity (a.u.)

row,Sequence,binding signal
1,TCATCCCACCGACGTCAGCAAGCCATCGCCATCAAGCCCACGGAGTCACCTAGTGCAG,9760 fluorescence intensity (a.u.)
2,TTCTTCTTCTGCCATTCCATCCATCCACCGCCGCCTCCGCCGGAGTCACCTAGTGCAG,8380 fluorescence intensity (a.u.)
3,AGTTTGTCATGGTCTAAAATATTACCCAGGTGTTCTTTGACGGAGTCACCTAGTGCAG,8760 fluorescence intensity (a.u.)
4,CGCTGTTGACTTTTTTAAAAATGTTTGACCGTTCATCTTACGGAGTCACCTAGTGCAG,33600 fluorescence intensity (a.u.)
5,TCATCGCGGGGCGGGGTGTAGCGGGTGCGAAAAGGAGGCGCGGAGTCACCTAGTGCAG,9910 fluorescence intensity (a.u.)
6,AAGAAGGGGAAGGGAGTTTCTATGGTTCTTGCTGGTGCCGCGGAGTCACCTAGTGCAG,8750 fluorescence intensity (a.u.)
7,ATAAGATATTTTTGACTTTGGTCAAAGTCAAATTGTTTCACGGAGTCACCTAGTGCAG,15300 fluorescence intensity (a.u.)
8,GCCTCTCGTGGGCCGTCGCCGCCCACCCGCCCGGACACGTCGGAGTCACCTAGTGCAG,8380 fluorescence intensity (a.u.)
9,GCAGCTGATCGATCTGGTTTCTGCTTTGCTGCAACTCACTCGGAGTCACCTAGTGCAG,8870 fluorescence intensity (a.u.)
10,CGTTTTTTAATAGATGACGCCGTTGACTTTTTCTCACATGCGGAGTCACCTAGTGCAG,31400 fluorescence intensity (a.u.)
11,AGTAAGAGATCTCAAATTGATATGGGTTCTTGTTTTATATCGGAGTCACCTAGTGCAG,8150 fluorescence intensity (a.u.)
12,GGGGTGGTTTTGGCTGAGCTGCTTGTGTCCTCTTCTTGCTCGGAGTCACCTAGTGCAG,18400 fluorescence intensity (a.u.)
13,TCCGCTCGTTCCTCTCCCGACGAGGGTGGGTGGGGTGGGGCGGAGTCACCTAGTGCAG,22700 fluorescence intensity (a.u.)
14,TAGTATTTTTTTCCTTGGTTTTGTTTCTATCTCCTCTGACCGGAGTCACCTAGTGCAG,9480 fluorescence intensity (a.u.)
15,AGTTTGTGTGTGTAGGAAAGTTTTGATGTGATGAAAAAGTCGGAGTCACCTAGTGCAG,8680 fluorescence intensity (a.u.)
16,ATCGGTGTTGACCTCCATATGCTGATCAGGCCCCATTTCCCGGAGTCACCTAGTGCAG,8140 fluorescence intensity (a.u.)
17,TATTGTTTAGTTGGGAAAAAAATTTGGGGTTGGTTGTCACCGGAGTCACCTAGTGCAG,10400 fluorescence intensity (a.u.)
18,TTAACTCGACAGTTTGTGTGTGATTTCAGTACTACCACGACGGAGTCACCTAGTGCAG,10400 fluorescence intensity (a.u.)
19,GTGTGTTGGAGCTGCCGGTGTGTGGGTGGGGTTATTTTTTCGGAGTCACCTAGTGCAG,25100 fluorescence intensity (a.u.)
20,ACACTACCTTAAAGAAACATCAGTGACATCTCCATCACTCCGGAGTCACCTAGTGCAG,8750 fluorescence intensity (a.u.)
21,GTCGATGTGTCTTTTGTGTGTAGTTCTTGTAATTGTTGTGCGGAGTCACCTAGTGCAG,8220 fluorescence intensity (a.u.)
22,CTTCTCTTTGTTTTCTTGTTTGCTTGCTTGGTGTAAAGAACGGAGTCACCTAGTGCAG,16100 fluorescence intensity (a.u.)
